# In the library only some 2.5% were active in any assay of this set; here they are far more common.
# PHOSPHO1 inh: blocks human PHOSPHO1 phosphatase activity | recombinant PHOSPHO1, absorbance phosphatase assay | inhibition, % at 13.3 µM | 290,000 compounds, 1.1% hits | AID 1565; in the data active = inhibition above about 60%
# Target sequence (Q8TCT1 whole entry, looked up): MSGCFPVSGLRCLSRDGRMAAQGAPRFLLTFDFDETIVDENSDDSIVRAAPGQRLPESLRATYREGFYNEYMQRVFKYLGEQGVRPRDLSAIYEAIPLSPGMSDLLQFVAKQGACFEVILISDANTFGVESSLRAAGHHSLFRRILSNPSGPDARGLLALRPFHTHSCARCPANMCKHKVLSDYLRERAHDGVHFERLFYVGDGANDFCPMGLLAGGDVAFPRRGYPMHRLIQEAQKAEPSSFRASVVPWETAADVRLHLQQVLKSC
# p97 inhibitor: blocks human p97 ATPase activity. P55072. recombinant p97 ATPase, Kinase-Glo ATP luminescence, 3 h. inhibition, % at 8 µM. 220,000 compounds, 0.42% hits; in the data active = inhibition above about 15%;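 note: 0% = DMSO vehicle and 100% = wells lacking enzyme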
# G6PDH CS: inhibits Leuconostoc G6PDH, flagging false hits in G6PDH-based assays. AID 1020. Purified L. mesenteroides G6PDH, diaphorase/resazurin coupled fluorescence, 45 min. 200,000 compounds, 0.12% hits. inhibition, % at 5 µM; in the data active = inhibition above about 50%
# PfM18AAP inh: PfM18AAP enzyme inhibition; recombinant PfM18AAP, H-Glu-NHMec fluorogenic cleavage; inhibition, % at 7.35 µM; 290,000 compounds, 1.2% hits; AID 1822;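 active = inhibition above the campaign mean inhibition over all tested compounds plus 3 SD, cut at about 28% in these data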;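 note: 0% = plate median of test compound wells and 100% = 2 mM ZnCl2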
# HDAC3 inhib: inhibitors of human histone deacetylase 3; recombinant HDAC3, fluorogenic peptide/trypsin coupled, fluorescence; inhibition, % at 8.3 µM; O15379; AID 2718; 320,000 compounds, 0.15% hits; in the data active = inhibition above about 26%, passing the limit was not always enough
# SUMO HTRF inh: blocks human SUMOylation mediated by UBC9; P63279; HTRF SUMOylation assay, SAE1/SAE2 + UBC9, in vitro; inhibition, % at 35 µM; 290,000 compounds, 0.36% hits; AID 2006; in the data active = inhibition above about 50%, passing the limit was not always enough
# Target sequence (P63279 whole entry, looked up): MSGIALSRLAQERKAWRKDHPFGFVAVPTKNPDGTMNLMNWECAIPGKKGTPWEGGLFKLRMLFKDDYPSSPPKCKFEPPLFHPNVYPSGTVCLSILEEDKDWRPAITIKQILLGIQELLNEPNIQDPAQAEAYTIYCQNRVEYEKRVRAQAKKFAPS
# Active calls of the source: *; . = no result shown.
SMILES,PHOSPHO1 inh,p97 inhibitor,G6PDH CS,PfM18AAP inh,HDAC3 inhib,SUMO HTRF inh
CSc1cccc(N2CC(C(=O)N3CCN(S(=O)(=O)c4ccccc4Cl)CC3)CC2=O)c1 (configuration not stated),.,.,.,.,4,.
COc1ccccc1Nc1nc(-c2sc(NC(=O)C(C)(C)C)nc2C)cs1,67*,-3,2,10,10,19
CC(C)C1Cc2c(C#N)c(N)n(C)c(=S)c2CO1 (configuration not stated),68*,0,8,-1,4,32
CC(=O)Nc1ccc(NC(=O)Cn2c(-c3ccc(F)cc3)cnc2SCC(=O)Nc2c(C)cccc2C)cc1,-22,0,2,2,11,51*
Cc1cc(C(=O)O)ccc1-c1ccc(/C=C2\SC(=O)N(CC(=O)Nc3ccc4c(c3)OCO4)C2=O)o1,-97,.,.,8,10,82*
O=C(CCN1CCCC1=O)NC1CCCc2c1cnn2-c1ccc(F)cc1F (configuration not stated),41,.,.,-6,2,10
CC(C)[C@H](NC(=O)[C@H](CCCN=C(N)N)NC(=O)NC(Cc1ccccc1)C(=O)O)C(=O)NC(C=O)CCCN=C(N)N (some centres not stated),4,1,10,0,84*,-6
O=[N+]([O-])c1ccc(Sc2n[nH]c(-c3ccc(Cl)cc3Cl)n2)nc1,67*,-4,3,-1,2,-28
COc1ccc(C(=O)CSc2nnc(-c3cccnc3)n2Cc2ccco2)cc1,92*,-1,5,-3,4,14
CCOC(=O)/C(=N/Nc1ccccc1)c1csc(Nc2ccccc2)n1,-3,2,-2,13,8,-16
Cc1nnsc1C(=O)NNc1ccc(C(C)(C)C)cc1,12,1,.,29*,-2,7
COc1cc(/C=N/n2c(COc3ccccc3)n[nH]c2=S)cc(Br)c1O,28,.,.,31*,6,1
C=CCNC(=S)N(CC=C)C1CCS(=O)(=O)C1 (configuration not stated),6,4,4,-4,-2,7
CCC(C)c1c(O)nc(SCC(=O)Nc2ccccc2)[nH]c1=O (configuration not stated),16,1,5,-1,0,10
Cc1cc(NC(=O)CSCC(=O)Nc2nc3ccccc3s2)no1,.,.,.,.,4,.
CC(C)CCNC(=O)C(c1ccc(O)cc1)N(C(=O)C1COc2ccccc2O1)c1cccc(O)c1 (configuration not stated),64*,3,18,8,2,-9
CC1=CC(C#N)(C#N)C(C#N)(C#N)C(c2ccccc2)N1 (configuration not stated),-6,4,5,8,-4,-14
O=C(OCC(=O)N1CCN(C(=O)c2ccco2)CC1)c1cc(-c2ccco2)nc2ccccc12,69*,6,5,2,1,43
COc1cccc(NC(=S)Nc2ccc(O)cc2)c1,-138,11,.,35*,8,25
COc1ccc2nc(-c3ccco3)c(-c3ccco3)nc2c1,40,7,25,22,6,71*
Cc1ccc(NC(=O)CCNS(=O)(=O)c2ccccc2F)cc1S(=O)(=O)N1CCOCC1,.,.,.,.,-2,.
CCOc1ccccc1N1CCN(C(=O)C2=CC=CN3CCS(=O)(=O)N=C23)CC1,.,.,.,.,2,.
c1ccc(Cc2nnc3sc(-c4cccnc4)nn23)cc1,10,1,-3,3,-2,19
Cc1sc(NC(=O)CSc2nnc(N)s2)c(C#N)c1C,36,.,.,8,1,-21
Cc1cccc(C(=O)NC(=S)Nc2ccccc2C(=O)O)c1,27,4,9,4,0,16
SMILES,PHOSPHO1 inh,p97 inhibitor,G6PDH CS,PfM18AAP inh,HDAC3 inhib,SUMO HTRF inh
CC(=O)NNC(=S)NC(=O)c1ccccc1,32,0,9,48*,6,-17
Cc1cc(NS(=O)(=O)c2c(C(=O)N3CCOCC3)c(C)n(C)c2C)ccc1Br,28,.,.,-2,1,12
CC1(C)Cc2c(c(N3CCOCC3)nc3sc4c(=O)[nH]cnc4c23)CS1,108*,0,2,0,-3,30
Cc1nc2ccccc2n1CCc1nc2c3ccccc3nc(=S)n2[nH]1,86*,1,-1,-4,-6,-1
O=C(NC(=S)NNC(=O)c1ccc(Cl)cc1Cl)c1cccnc1,-9,4,1,38*,.,8
Cc1cc(=O)[nH]c2ccccc12,22,0,3,2,0,4
Cc1ccc(C(=O)NNC(=S)Nc2cccc3ccccc23)s1,86*,-2,-2,-8,-6,4
COc1ccc([C@H]2CC(=O)C=C(c3ccc(OC)c(F)c3)C2)cc1,.,.,.,.,7,.
Cc1ccc(-n2c(Cn3c(C)nc4ccccc43)n[nH]c2=S)cc1,11,5,8,33*,-6,15
Cc1cc(O)c(CN(C)C)c2c1C(=O)/C(=C/c1ccco1)O2,26,.,.,31*,16,18
Cc1ccc(NC(=S)NNC(=O)c2cccc([N+](=O)[O-])c2)cc1Cl,74*,1,.,11,6,-64
C/C(=N\NC(=O)CC#N)C1COc2ccccc2O1 (configuration not stated),22,1,3,29*,-3,3
CC(C)(C)c1ccc(SCC(N)=O)cc1,-2,3,25,5,2,15
C[C@@]12CC(=O)NC1N(C(=O)c1ccccc1)C(c1ccccc1OC(=O)c1ccccc1)C2 (some centres not stated),15,0,8,-5,-2,10
Cc1nc(N/N=C/c2cccc(F)c2)cc(N2CCOCC2)n1,29,.,.,3,12,9
Fc1ccccc1NC(=S)Nc1cccc2cnccc12,42,7,30,9,5,98*
CC(C)(CO)NC(=O)c1ccc2c(c1)C(=O)c1ccccc1-2,36,.,.,12,0,4
NC(=O)[C@H]1CC2(CC(c3cccc(NC(=O)[C@H]4CCC(=O)N4)c3)=NO2)CN1C(=O)c1cc([N+](=O)[O-])cc([N+](=O)[O-])c1 (some centres not stated),26,.,.,.,39*,6
Cc1cc(C(=O)CSc2nnc(-c3ccccc3F)o2)c(C)n1Cc1cccs1,90*,-3,0,16,4,14
NC(=O)[C@H](Cc1cc2ccccc2s1)NC(=O)[C@@H]1CC2(CC(c3cccc(NC(=O)[C@@H]4CCC(=O)N4)c3)=NO2)CN1C(=O)c1ccccc1 (some centres not stated),19,3,-1,3,-1,1

# Source: PubChem (several laboratories)
